# Results taken from PubChem BioAssay (Tox21).
# Where “and” joins values, the source holds several entries; their conditions need not be identical. Equal entries are not always repeated. Results filed as inconclusive are left out. Calls of active or inactive are those of the source. The call rests on the fitted dose curve; in most records, active means well fitted cell-killing curve with a large enough effect in the repeat runs; inconclusive means weak or mixed curves, or effect the other way; inactive means flat fitted curve, though single readings scatter.
# Experiment: qHTS assay to identify small molecule that activate the aryl hydrocarbon receptor (AhR) signaling pathway - cell viability counter screen (AID 743086); further: nearly all actives have a fitted effect of over 45% in size;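 on viability change, negative = cytotoxic: HepG2 liver cells carrying the AhR DRE luciferase reporter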
# Settings: HepG2-AhR-luc viability, CellTiter-Fluor, 24 h; series mostly up to 70.3 µM; viability change, negative = cytotoxic: at the top concentration
# Source text: U.S. Tox21 Program National Center for Advancing Translational Sciences [NCATS] NIH Chemical Genomics Center [NCGC] U.S. Environmental Protection Agency [EPA] National Institutes of Environmental Health Sciences [NIEHS] National Toxicology Program [NTP] U.S. Food and Drug Administration [FDA] Tox21 Assay overview: The Aryl hydrocarbon Receptor (AhR), a member of the family of basic helix-loop-helix transcription factors, is crucial to adaptive responses to environmental changes. AhR mediates cellular responses to environmental pollutants such as aromatic hydrocarbons through induction of phase I and II enzymes but also interacts with other nuclear receptor signaling pathways A cell based HepG2-AhR-luc assay (HG2L7.5c1 cell line, developed by Dr. Michael S. Denison, University of California at Davis) was used to assess the activation of AhR. HepG2 (human hepatocellular carcinoma) cells were stably transfected with an Ah receptor-responsive firefly luciferase reporter gene plasmid containing 20 dioxin responsive elements and luciferase reporter gene. Increased luciferase activity can be used to identify the compounds that induce AhR activation. The cytotoxicity of the compounds screened against the HepG2-AhR-luc cell line was tested in parallel by measuring the cell viability using CellTiter-Fluor assay in the same wells.
# Tox21 Assay Protocol Summary: 4000 cells in 5 uL/well were dispensed into white wall/solid bottom 1536-well plates using a Multidrop Combi (Thermo Fisher Scientific Inc., Waltham, MA) dispenser. After the assay plates were incubated at 37C for 5 h, 23 nL of compound or DMSO vehicle was transferred to the assay plates by a pintool station (Kalypsys, San Diego, CA). The plates were incubated at 37C for 24 hr. For cell viability measurement, 1 ul/well of CellTiter-Fluor reagent (Promega, Madison, WI) was added into the assay plates using a Flying Reagent Dispenser (FRD) (Aurora Discovery, CA),and then the assay plates were incubated at 37C for 30 min. The fluorescence intensity in the plates was measured using a ViewLux plate reader (PerkinElmer, Shelton, CT), followed by the addition of 4 uL of ONE-Glo Luciferase Assay reagent (Promega) using an FRD (Aurora Discovery). After the assay plates were incubated at room temperature for 30 min, luminescence intensity was measured using a ViewLux plate reader (Perkin Elmer).
# On the % scale 0 is the no-effect control and ±100 the full control effect; potency means the concentration at half of the fitted maximal effect.
Structure (SMILES),Potency,"viability change, negative = cytotoxic"
CC1(C)[C@@H](O)CC[C@]2(C)[C@H]3C(=O)C=C4[C@@H]5C[C@@](C)(C(=O)O)CC[C@]5(C)CC[C@@]4(C)[C@]3(C)CC[C@@H]12,inactive,
CCC(=O)C(=O)CC,,0.169% [at 95 µM] (inactive)
CCCC(=O)OC(C)(C)Cc1ccccc1,,-7.66% (inactive)
O=C(O)c1cc(=O)c2ccccc2o1,,17.1% (inactive)
CCCCC(CC)CN1CN(CC(CC)CCCC)CC(C)(N)C1 (stereo not given),,-4.19% [at 32.5 µM] (inactive)
O=C(O)O,,-24.2% [at 8.47 µM] (inactive)
CCCCCC(C)OC(=O)COc1ccc(Cl)c2cccnc12 (stereo not given),,-0.624% (inactive)
CC(C)CCOC(=O)/C=C/c1ccccc1,,3.62% [at 95 µM] (inactive)
O=S(=O)(O)c1ccc(N=Nc2c(O)ccc3ccccc23)cc1,24.3 µM (active),
CC/C=C\CCCCCO,,1.48% (inactive)
CCCCOC(=O)CC,,-1.57% (inactive)
C#C[C@]1(OC(C)=O)CC[C@H]2[C@@H]3CCC4=C[C@@H](OC(C)=O)CC[C@@H]4[C@H]3CC[C@@]21C,inactive,
Cc1ccc(C(=O)O)cc1,,8.69% [at 95 µM] (inactive)
C[Si](Cl)(c1ccccc1)c1ccccc1,,6.62% (inactive)
CCCCCCCCCCC[C@@H](C[C@@H]1OC(=O)[C@H]1CCCCCC)OC(=O)[C@H](CC(C)C)NC=O,,-2.12% (inactive)
Cc1c2ccccc2c(C)c2c1ccc1ccccc12,60.5 µM (active) and 48.6 µM (active),
C#C[C@]1(OC(C)=O)CC[C@H]2[C@@H]3CCC4=C/C(=N/O)CC[C@@H]4[C@H]3CC[C@@]21CC,,-21.9% (inactive)
CCCCCc1ccc(Cl)cc1,,0.0615% (inactive)
O=c1oc2cc(O)ccc2c2oc3cc(O)ccc3c12,,17.2% (inactive)
CN(C)C(=O)COC(=O)Cc1ccc(OC(=O)c2ccc(N=C(N)N)cc2)cc1,,12.6% (inactive)

Structure (SMILES),Potency,"viability change, negative = cytotoxic"
CCCCCCCCCCOC(=O)c1ccccc1C(=O)OCCCCCCCC,,-3.68% (inactive)
ClCCl,,-1% (inactive)
CCCCCCCCCCCCCC[N+](C)(C)C,16.8 µM (active) and 52.7 µM (active) and 54.4 µM (active),
CC(CO)Oc1ccccc1 (stereo not given),,-10.6% [at 95 µM] (inactive)
S=c1nccc[nH]1,,5.61% (inactive)
CC1=CCC(=C(C)C)CC1,,2.48% (inactive)
O=[N+]([O-])c1cccc(C(F)(F)F)c1,,-1.07% [at 95 µM] (inactive)
O=C(O)c1cc(-c2ccc(F)cc2F)ccc1O,,-0.164% [at 32.5 µM] (inactive)
OC1CCCc2ccccc21 (stereo not given),,-3.45% [at 95 µM] (inactive)
CC1(C)CCC[C@]2(C)[C@H]3CCO[C@]3(C)CC[C@@H]12,,1.37% (inactive)
NC(=O)c1cccc([N+](=O)[O-])c1,,4.25% (inactive)
Nc1nc2c(ncn2COCCO)c(=O)[nH]1,,-0.0162% [at 32.5 µM] (inactive)
CCCCN(CCCC)CC(O)c1cc(Cl)cc2c1-c1ccc(Cl)cc1/C2=C/c1ccc(Cl)cc1 (stereo not given),,-21.4% (inactive)
CCCCCCCCCCCCOC(=O)c1ccc(O)cc1,,7.18% [at 95 µM] (inactive)
O=C(O)CCN(C1(C(=O)NO)CCCC1)S(=O)(=O)c1ccc(Oc2ccc(F)cc2)cc1,,3.74% (inactive)
COc1cc(/C=C/c2ccccc2)oc(=O)c1,,12.5% [at 95 µM] (inactive)
CC[C@H](C)COC(=O)/C=C/c1ccc(N=Cc2ccc(OC)cc2)cc1,,-9.78% (inactive)
COc1ccc(NC(=O)CC(C)=O)cc1,,-3.29% (inactive)
Clc1ccnc(Cl)n1,,4.94% [at 95 µM] (inactive)
C=CCCC(=O)/C=C/C1C(C)=CCCC1(C)C (stereo not given),,-2.74% (inactive)
